Results on 12 compounds are retold here after PubChem BioAssay (NCI).

Test systems include HCT-15 colon; HT29 colon; SNB-75 CNS; SNB-19 CNS; U251 CNS; PC-3 prostate; SK-MEL-5 melanoma; UACC-62 melanoma; LOX IMVI melanoma; SK-MEL-28 melanoma.
Common to all, as to experiment: NCI-60 one-dose screen, 48 h (100 = growth as untreated, 0 = no growth, -100 = all killed)
Conditions in all cases: 10 µM unless noted

The panel holds about 83,000 compounds, 20% with a hit somewhere; the sample as a whole holds those more often.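 Plates (96-well) were seeded with cells, treated with compound at one concentration, and incubated for 48 hours before percent growth was determined.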 A number with no mark means an inactive call. Calls of active or inactive are those of the source. The calls were made as follows: active = growth percent below 10; inactive = the rest.

As to `COc1cc(OCc2cccc(-c3ccc(C(O)c4nccs4)cc3)c2C)cc(OC)c1C=O` (stereo not given), the growth in the test on HCT-15 colon is 32.3%; in the test on HT29 colon, 48.7%; in the test on SNB-75 CNS, 69.6%; with SNB-19 CNS it was 70.4%; with U251 CNS it was 60.6%; in the test with PC-3 prostate, 52.2%. Further, the growth with SK-MEL-5 melanoma is -78.1% (active); with UACC-62 melanoma, -4.45% (active); in the test with LOX IMVI melanoma, 48.8%; with SK-MEL-28 melanoma it was 57.3%.

Consider `CCOC(=O)n1cc(C2=C(c3cn(C)c4ccccc34)COC2=O)c2ccccc21`, for which the growth with HCT-15 colon is 12.2%; in the test with HT29 colon it was 9.6% (active); in the test with SNB-75 CNS, 26.4%; with SNB-19 CNS, 30.5%; with U251 CNS, 14.9%; in the test on PC-3 prostate it was 28.3%. In addition, the growth with SK-MEL-5 melanoma was -7.08% (active); in the test with UACC-62 melanoma it was 26.1%; in the test on LOX IMVI melanoma it was 18.7%; in the test on SK-MEL-28 melanoma, 47.7%.

Turning to `Cc1c(NCC(=O)Nc2nc3ccccc3[nH]2)c(=O)n(-c2ccccc2)n1C`, the growth with HCT-15 colon is 94.5%; in the test on HT29 colon, 105%; with SNB-75 CNS it was 94.3%; in the test on SNB-19 CNS, 97%; in the test with U251 CNS, 96.7%; with PC-3 prostate, 92.7%. The growth in the test on SK-MEL-5 melanoma was 100%; in the test on UACC-62 melanoma, 102%; in the test with LOX IMVI melanoma, 97.1%; in the test with SK-MEL-28 melanoma, 110%.

For the compound `Fc1c[c-]c(-c2ccccn2)c(F)c1.Fc1c[c-]c(-c2ccccn2)c(F)c1.[Cl][Pt+].[Cl][Pt+].c1ccc([PH+](C[PH+](c2ccccc2)c2ccccc2)c2ccccc2)cc1`, the growth was 90.8% in the test on HCT-15 colon; 7.78% (active) in the test on HT29 colon; 20.1% with SNB-75 CNS; 17.8% in the test on SNB-19 CNS; 15% with U251 CNS; 14.9% in the test with PC-3 prostate. In addition, the growth in the test on SK-MEL-5 melanoma is -70.8% (active); in the test on UACC-62 melanoma, 3.59% (active); with LOX IMVI melanoma, 20.5%; with SK-MEL-28 melanoma, 16.1%.

For `COc1ccc(-c2nc3sc(C)cn3c2/C=C/C(=O)c2cc(OC)c(OC)c(OC)c2)cc1`, the growth with HCT-15 colon was 48.1%; in the test on HT29 colon, 60.1%; with SNB-75 CNS, 55.8%; with SNB-19 CNS, 75.6%; in the test with U251 CNS, 47.1%; in the test on PC-3 prostate, 19%. Moreover, the growth in the test with SK-MEL-5 melanoma is 4.08% (active); in the test on UACC-62 melanoma, 36.7%; in the test with LOX IMVI melanoma, 48.8%; with SK-MEL-28 melanoma, 41.4%.

In the case of `O=S(=O)(OCCO)c1ccccc1`, the growth in the test on HCT-15 colon was 103%; in the test on HT29 colon, 98.9%; in the test with SNB-75 CNS, 75%; in the test with SNB-19 CNS it was 102%; in the test on U251 CNS, 106%; in the test with PC-3 prostate, 99.3%. In addition, the growth in the test with SK-MEL-5 melanoma was 94.4%; in the test with UACC-62 melanoma, 94.2%; in the test on LOX IMVI melanoma, 103%; in the test on SK-MEL-28 melanoma, 110%.

As to `O=C1CCC(N2C(=O)c3cccc(NCCOCCOCCNC(=O)c4cc5c(o4)C(=O)c4ccccc4C5=O)c3C2=O)C(=O)N1` (stereo not given), the growth in the test on HCT-15 colon was 55.1%; in the test with HT29 colon, -16.8% (active); in the test with SNB-75 CNS, -98.2% (active); in the test on SNB-19 CNS, -24.3% (active); in the test on U251 CNS, -42% (active); with PC-3 prostate, 6.46% (active). Further, the growth with SK-MEL-5 melanoma was -98.2% (active); with UACC-62 melanoma, -81.8% (active); with LOX IMVI melanoma it was -74.1% (active); in the test on SK-MEL-28 melanoma, -38.7% (active).

As for `Clc1cccc(Cl)c1Nc1ccc2nnc(-c3ccncc3)n2n1`, the growth is 90.9% in the test with HCT-15 colon; 106% in the test on HT29 colon; 99.4% in the test with SNB-75 CNS; 101% in the test on SNB-19 CNS; 103% in the test with U251 CNS; 101% with PC-3 prostate. The growth was 100% in the test on SK-MEL-5 melanoma, 106% in the test on UACC-62 melanoma, 93.2% in the test on LOX IMVI melanoma and 105% with SK-MEL-28 melanoma.

On to `NS(=O)(=O)c1ccc(C(=O)N/N=C(\CS(=O)(=O)c2ccccc2)c2cc3cc(Br)ccc3o2)cc1`, for which the growth in the test with HCT-15 colon is 99.5%; in the test with HT29 colon, 97.4%; with SNB-75 CNS it was 56.1%; in the test with SNB-19 CNS it was 69.9%; in the test with U251 CNS, 96.1%; with PC-3 prostate, 94.4%. The growth in the test with SK-MEL-5 melanoma was 85.6%; with UACC-62 melanoma it was 82%; with LOX IMVI melanoma it was 94.7%; in the test with SK-MEL-28 melanoma, 98.4%.

On to `COC(=O)c1c2c(c(C)[n+]([O-])c1C)C(=O)C=C(NCc1ccc(Cl)cc1)C2=O`, for which the growth in the test with HCT-15 colon is -54.8% (active); with HT29 colon, 2.63% (active); in the test on SNB-75 CNS it was -94.8% (active); in the test with SNB-19 CNS, -23.5% (active); in the test with U251 CNS it was -7.46% (active); in the test with PC-3 prostate, 1.07% (active). The growth is -98.8% (active) in the test on SK-MEL-5 melanoma, -65.5% (active) in the test on UACC-62 melanoma, -23.2% (active) in the test with LOX IMVI melanoma and 10.6% with SK-MEL-28 melanoma.

Take `O=S(=O)(Nc1ncccn1)c1ccc(Nc2ccc3nnc(-c4ccncc4)n3n2)cc1`: the growth in the test with HCT-15 colon is 99.3%; in the test with HT29 colon, 116%; in the test with SNB-75 CNS, 86.9%; with SNB-19 CNS, 99.7%; in the test on U251 CNS, 102%; in the test with PC-3 prostate, 102%. For the same compound, the growth in the test on SK-MEL-5 melanoma was 100%; with UACC-62 melanoma, 99.1%; in the test on LOX IMVI melanoma, 95.1%; in the test on SK-MEL-28 melanoma, 99.1%.

Turning to `O=c1oc2ccccc2cc1-c1csc(N/N=C/c2cc3ccccc3nc2Cl)n1`, the growth in the test with HCT-15 colon was 101%; with HT29 colon, 100%; in the test on SNB-75 CNS it was 96.7%; in the test on SNB-19 CNS, 96.1%; with U251 CNS, 97.2%; in the test on PC-3 prostate, 95%. Besides, the growth in the test with SK-MEL-5 melanoma is 98.4%; in the test with UACC-62 melanoma, 91.8%; in the test with LOX IMVI melanoma, 101%; with SK-MEL-28 melanoma, 102%.
